From PubChem BioAssay come the findings set out here.

Assay [1] relates to Wnt5a (protein binding on small-molecule microarray). As to the kind of experiment: Wnt5a binders on small-molecule microarray, primary screen, biophysical, 635/667 nm fluorescence (AID 1142).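 Note: fluorescence read at 667 nm with signal to noise per printed feature.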 The conditions noted are these: 635 nm fluorescence, higher = more signal.
Assay [2] is described as follows: cell viability in Huh7 cells, primary screen, cytotoxicity control for HCV replication inhibitor project, CellTiter-Glo luminescence, basal, 48 h (AID 1143).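 Note: Huh7 hepatoma cells carrying a hepatitis C replication reporter with no stimulus; test concentration not given here.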 The conditions noted are these: Huh7 HCV replicon, higher = more signal, called active from +8 up or from −8 down.
Assay [3] in a line: P. aeruginosa biofilm formation inhibitors, primary screen, PAO1 strain, BacTiter-Glo luminescence, LB-PBS (AID 1144). The conditions noted are these: 12 h, higher = more signal.
Assay [4] is described as follows: CREB reporter modulators without forskolin, primary screen, cell-based, PC12, CRE-LacZ reporter, unstimulated (AID 1145). The following applies: no forskolin, luminescence, 4.5 h, higher = more signal, called active from +8 up or from −8 down.
Assay [5] is described as follows: CREB reporter modulators under forskolin, primary screen, cell-based, PC12, CRE-LacZ reporter, forskolin-stimulated (AID 1146).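 Note: PC12 cells with 6xCRE LacZ reporter stimulated by forskolin 10 µM; beta-galactosidase reporter signal reflecting CREB driven transcription.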 The conditions noted are these: luminescence, 4.5 h, higher = more signal, called active from +8 up or from −8 down.
Assay [6] addresses Streptavidin (Streptomyces avidinii) (UniProt P22629). As to the kind of experiment: streptavidin binders on small-molecule microarray, primary screen, artefact control for SMM compound annotation, biophysical, 635/667 nm fluorescence (AID 1147).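 Note: signal reflects streptavidin binding to arrayed compounds as a control protein.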 The following applies: streptavidin binding, higher = more signal.
A short description of assay [7]: small-molecule binders of probe aInhba, primary screen, biochemical, small-molecule microarray, 635/667 nm fluorescence (AID 1148).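 Note: score merges 667nm spot fluorescence with signal-to-noise for antibody binding to printed compounds.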 The conditions noted are these: higher = more signal.
The target in assay [8] is Torsin-1A (Homo sapiens) (UniProt O14656). As to the kind of experiment: torsin A binders from cell lysate, primary screen, small-molecule microarray, wild-type, 635/667 nm (AID 1149). The conditions noted are these: COS7 hTOR1A-WT lysate, 635 nm fluorescence, higher = more signal.
Assay [9] shares this target. As to the kind of experiment: small-molecule binders of mutant TOR1A in lysate, primary screen, cell lysate, small-molecule microarray, COS7 lysate, 635/667 nm fluorescence (AID 1150).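 Note: score pools 667 nm emission and signal to noise measuring lysate protein binding.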 The conditions noted are these: COS7 hTOR1A mutant lysate, 635 nm fluorescence, higher = more signal.
Assay [10] relates to Sonic hedgehog protein (Shh). As to the kind of experiment: small-molecule binders of Shh protein, primary screen, biochemical, small-molecule microarray, 635/667 nm fluorescence (AID 1151).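 Note: Shh protein binding to compounds spotted on small-molecule microarray slides; score combines spot fluorescence intensity with signal-to-noise across triplicate slides.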 The following applies: small-molecule microarray binding, 635 nm fluorescence; higher = more signal.

Active and inactive are the calls of the source. Unless noted, the rule behind the calls is not given here.

Chain of Streptavidin (Streptomyces avidinii) (P22629 whole entry, looked up): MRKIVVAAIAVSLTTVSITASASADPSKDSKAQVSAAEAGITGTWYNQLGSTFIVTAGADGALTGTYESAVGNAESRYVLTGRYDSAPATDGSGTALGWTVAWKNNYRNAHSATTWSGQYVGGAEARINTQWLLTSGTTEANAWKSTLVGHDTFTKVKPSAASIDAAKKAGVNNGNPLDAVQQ
Chain of Torsin-1A (Homo sapiens) (O14656 whole entry, looked up): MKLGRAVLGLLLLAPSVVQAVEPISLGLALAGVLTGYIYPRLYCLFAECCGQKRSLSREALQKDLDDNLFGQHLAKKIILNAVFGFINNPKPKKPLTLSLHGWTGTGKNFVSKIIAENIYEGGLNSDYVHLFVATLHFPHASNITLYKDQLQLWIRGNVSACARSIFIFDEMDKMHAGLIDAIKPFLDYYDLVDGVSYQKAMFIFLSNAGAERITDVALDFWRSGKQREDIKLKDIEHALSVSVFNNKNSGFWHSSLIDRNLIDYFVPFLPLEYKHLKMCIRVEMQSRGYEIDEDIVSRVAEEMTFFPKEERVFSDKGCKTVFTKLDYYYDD

For the molecule `O=c1oc(-c2ccccc2)nc2cc(Br)ccc12`, the composite z-score in assay [1] was 0.147; in assay [6], 0.0708; in assay [7], -0.176; with Torsin-1A (Homo sapiens) [8] it was 0.641; with Torsin-1A (Homo sapiens) [9] it was 0.508; in [10] it was 0.44. The z-score in assay [2] is -0.746 (inactive); in assay [3] it was 0.786 (inactive); in [4], 0.416 (inactive); in assay [5], 0.827 (inactive).
Regarding `C=C(COC)C(=O)CC[C@@H](OC(=O)c1cccnc1)c1ccc(CO)o1`, the composite z-score was 0.345 in [1]; -0.022 in assay [6]; -0.0675 in [7]; 0.247 in the assay with Torsin-1A (Homo sapiens) [8]; -0.332 with Torsin-1A (Homo sapiens) [9]; 1.6 in assay [10]. Besides, the z-score in [2] is -0.336 (inactive); in [3], -0.0359 (inactive); in [4] it was 0.611 (inactive); in assay [5] it was 0.114 (inactive).
Take `COC(=O)[C@@]1(Cc2ccc(OC)cc2)[C@H]2c3cc(C(=O)N4CCCC4)n(Cc4cc(F)cc5c4OCOC5)c3C[C@H]2CN1C(=O)c1ccccc1`: the composite z-score in assay [1] was 0.605; in assay [6], 0.699; in assay [7] it was 0.423; with Torsin-1A (Homo sapiens) [8] it was 0.442; in the assay with Torsin-1A (Homo sapiens) [9], 0.996; in [10], -0.673. In addition, the z-score in assay [2] is -2.5 (inactive); in assay [3], 0.437 (inactive); in [4] it was 2.68 (inactive); in [5], 66.7 (active).
`CCOc1cc(C(O)C2C=CC3C(=O)N(c4ccccc4)C(=O)C3N2Nc2ccc([N+](=O)[O-])cc2)ccc1O` (stereo not given): the composite z-score in assay [1] was -0.0182; in assay [6], 0.439; in [7] it was -0.101; in the assay with Torsin-1A (Homo sapiens) [8], -0.431; in the assay with Torsin-1A (Homo sapiens) [9], 0.196; in assay [10], -0.231. In addition, the z-score in assay [2] was -1.04 (inactive); in assay [3] it was -0.222 (inactive); in [4] it was 2.28 (inactive); in assay [5] it was 0.507 (inactive).
In the case of `CC(C)NC(=O)[C@@H]1c2ccccc2C(=O)N(Cc2ccccc2)[C@H]1c1ccc(CO)cc1`, the composite z-score was -0.0365 in assay [1]; -0.501 in [6]; 0.0345 in assay [7]; -0.124 in the assay with Torsin-1A (Homo sapiens) [8]; -0.744 in the assay with Torsin-1A (Homo sapiens) [9]; 0.495 in [10]. The z-score in assay [2] is -0.0084 (inactive); in assay [3], -0.0818 (inactive); in [4], 0.0279 (inactive); in assay [5], 0.669 (inactive).
Take `C=C[C@@H](COC(C)=O)N(Cc1ccc([N+](=O)[O-])cc1)S(=O)(=O)c1ccc(Br)cc1`: the composite z-score in assay [1] amounted to 0.191; in [6], 0.861; in [7], 0.0869; with Torsin-1A (Homo sapiens) [8] it was 0.474; with Torsin-1A (Homo sapiens) [9], 0.0176; in assay [10], 0.956. For the same molecule, the z-score in assay [2] was -1.97 (inactive); in assay [3], -0.91 (inactive); in assay [4] it was 0.661 (inactive); in [5] it was 0.127 (inactive).
Turning to `C=CC[C@@]1(C(=O)N2CCOCC2)N=C(c2ccc(OCCCO)cc2)O[C@@H]1c1ccccc1N=[N+]=[N-]`, the composite z-score is 0.331 in assay [1]; 1.73 in [6]; 0.2 in assay [7]; 0.41 with Torsin-1A (Homo sapiens) [8]; 0.386 with Torsin-1A (Homo sapiens) [9]; 0.0055 in assay [10]. The z-score is -4.09 (inactive) in assay [2], -0.726 (inactive) in [3], -0.333 (inactive) in assay [4] and -1.34 (inactive) in assay [5].
For `COC(=O)c1ccc(C(O)C2C=CC3C(=O)N(C)C(=O)C3N2NC(=O)OC(C)(C)C)o1` (stereo not given), the composite z-score in assay [1] was 0.565; in [6], 0.367; in [7], -0.128; with Torsin-1A (Homo sapiens) [8], 0.649; in the assay with Torsin-1A (Homo sapiens) [9], 1.5; in [10], 0.112. Besides, the z-score is 0.534 (inactive) in [2], 0.212 (inactive) in assay [3], 1 (inactive) in [4] and 0.323 (inactive) in [5].
On to `COc1ccc(C(O)C2C=CC3C(=O)N(C)C(=O)C3N2Nc2ccccc2)cc1OCc1ccccc1` (stereo not given), for which the composite z-score is 0.0512 in assay [1]; 0.863 in assay [6]; 0.0528 in assay [7]; 0.155 with Torsin-1A (Homo sapiens) [8]; 0.992 with Torsin-1A (Homo sapiens) [9]; -0.237 in assay [10]. Further, the z-score in assay [2] was 0.142 (inactive); in [3], -0.292 (inactive); in [4] it was 1.21 (inactive); in assay [5] it was -0.389 (inactive).
Take `NCCCCCNC(=O)[C@H]1C[C@H]2C(=O)NCC(=O)N2[C@H]1c1cccc(OCCO)c1`: the composite z-score is 0.584 in assay [1]; 0.579 in assay [6]; -0.144 in assay [7]; 0.483 with Torsin-1A (Homo sapiens) [8]; 0.727 in the assay with Torsin-1A (Homo sapiens) [9]; 2.01 in assay [10]. In addition, the z-score in assay [2] was 0.241 (inactive); in assay [3], -0.147 (inactive); in [4], -1.08 (inactive); in assay [5] it was 0.0161 (inactive).
`CCOC(=O)C[C@H]1[C@H](OC(=O)c2ccc(-c3ccccc3)cc2)[C@@H](NC(=O)c2ccc3ccccc3c2)c2cc(OCCCO)ccc2N1C(=O)Cc1ccc(OC)cc1`: the composite z-score in [1] is 0.266; in assay [6], -0.0829; in [7] it was -0.0954; with Torsin-1A (Homo sapiens) [8], 0.0044; with Torsin-1A (Homo sapiens) [9] it was -0.497; in [10], -0.0004. For the same molecule, the z-score in assay [2] is 0.359 (inactive); in [3], -0.599 (inactive); in [4], -1.01 (inactive); in assay [5], 0.809 (inactive).
Consider `COC(=O)[C@@]1(Cc2ccccc2)[C@H]2c3cc(C(=O)N4CCCC4)n(Cc4ccc(C)o4)c3C[C@H]2CN1C(=O)c1ccccc1`, for which the composite z-score is -0.135 in assay [1]; 1.15 in [6]; 0.181 in [7]; 0.0769 in the assay with Torsin-1A (Homo sapiens) [8]; 0.537 with Torsin-1A (Homo sapiens) [9]; -0.21 in assay [10]. In addition, the z-score is -2.17 (inactive) in [2], -0.544 (inactive) in [3], 0.962 (inactive) in assay [4] and 1.16 (inactive) in assay [5].
For the molecule `O=C1[C@]2(CO)C=C(Br)[C@@H](C[C@@H]2c2ccccc2)[C@@]12CO2`, the composite z-score is -0.165 in assay [1]; 1.26 in assay [6]; -0.237 in [7]; -0.619 with Torsin-1A (Homo sapiens) [8]; 0.0294 in the assay with Torsin-1A (Homo sapiens) [9]; 0.344 in assay [10]. Also, the z-score in assay [2] was -0.296 (inactive); in assay [3], -0.547 (inactive); in assay [4] it was 1.12 (inactive); in [5], 3.94 (inactive).
For `N#Cc1ccc(NN2C(C(O)c3cccs3)C=CC3C(=O)N(c4ccccc4)C(=O)C32)cc1` (stereo not given), the composite z-score in [1] is 0.128; in [6] it was 0.943; in assay [7], 0.109; with Torsin-1A (Homo sapiens) [8] it was 0.733; with Torsin-1A (Homo sapiens) [9], 0.812; in assay [10], -0.318. Besides, the z-score in assay [2] was -0.0331 (inactive); in [3] it was -1.34 (inactive); in [4], -0.329 (inactive); in assay [5], -0.224 (inactive).
Take `CN(C)C(=O)[C@]1(CCC(=O)OC(C)(C)C)N=C(c2ccc(OCCCO)cc2)O[C@@H]1c1ccccc1N=[N+]=[N-]`: the composite z-score is 0.928 in assay [1]; 1.38 in assay [6]; 0.105 in [7]; 1.62 with Torsin-1A (Homo sapiens) [8]; 2.11 with Torsin-1A (Homo sapiens) [9]; -0.149 in [10]. Further, the z-score is -1.61 (inactive) in [2], 0.878 (inactive) in assay [3], 0.988 (inactive) in [4] and 0.0155 (inactive) in [5].
